Experimental data reported in PubChem BioAssay (NCATS).
Where “and” joins values, the source holds several entries; their conditions need not be identical. Equal entries are not always repeated. Records with an inconclusive call do not appear. Where a call stands in place of a potency, no number is given. Calls of active or inactive are those of the source. Unless noted, calls come from the whole dose curve.

Key:
[1] = target: Bile acid receptor (Homo sapiens) (UniProt Q96RI1); assay: qHTS assay for small molecule antagonists of farnesoid X receptor signaling (AID 588526)
Summary of the method: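 Concentration-response titrations were fitted to the Hill equation for half-maximal inhibition and maximal response, with data normalised to 50 uM chenodeoxycholic acid and DMSO control wells. Cells: FXR-UAS-bla HEK293T, dialyzed FBS.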

[2] = target: Peroxisome proliferator-activated receptor gamma (Homo sapiens) (UniProt P37231); assay: qHTS assay for small molecule agonists of peroxisome proliferator-activated receptor gamma signaling (AID 588536; active = well fitted curve in the direction sought with a large enough effect in the signal ratio, with a control signal flat, not every such curve was filed as active; the % refers to the signal ratio)
Summary of the method: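 Test agents, titrated, stimulated HEK293 UAS-bla cells overnight (16 h, 37 C). Substrate CCF4 was then added for two hours at room temperature before fluorescence reading.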

[3] = target: Peroxisome proliferator-activated receptor gamma (Homo sapiens) (UniProt P37231); assay: qHTS assay for small molecule antagonists of peroxisome proliferator-activated receptor gamma signaling (AID 588537; active = well fitted inhibition curve with a large enough effect in the signal ratio, with a control signal flat, not every such curve was filed as active; the % refers to the signal ratio;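 note: reporter cells co-stimulated with 50 nM rosiglitazone agonist during compound treatment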)
Summary of the method: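 PPAR-gamma-UAS-bla HEK293 cells (3000/well, 1% charcoal/dextran-stripped FBS) were preincubated 6-6.5 h at 37 C, given titrated compounds, then stimulated with 50 nM rosiglitazone for 16 h. Beta-lactamase activity was read with CCF4 dye; IC50 came from Hill fits.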

[4] = target: Vitamin D3 receptor (Homo sapiens) (UniProt P11473); assay: qHTS assay for small molecule antagonists of vitamin D receptor signaling (AID 588541);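 note: receptor activated by calcitriol during compound treatment; series mostly up to about 77 µM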
Summary of the method: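 VDR-UAS-bla HEK293T cells (2000/well, 2% charcoal-stripped FBS) were treated with titrated compounds plus 1-alpha,25-dihydroxyvitamin D3 (50 nM or 3 nM final) for 16 h at 37 C. CCF4 beta-lactamase fluorescence was read; Hill fits gave IC50.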

[5] = target: Vitamin D3 receptor (Homo sapiens) (UniProt P11473); assay: qHTS assay for small molecule agonists of vitamin D receptor signaling (AID 588543)
Summary of the method: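 VDR-UAS-bla HEK293T cells, 2000/well, 2% charcoal-stripped FBS; compound titration 16 h at 37 C; CCF4 beta-lactamase ratio read. Normalized to 50 nM 1-alpha,25-dihydroxyvitamin D3 (100%) and DMSO; Hill fit gives EC50, efficacy.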

[6] = qHTS assay for small molecule agonists of retinoid X receptor alpha signaling (AID 588544); conditions: HEK293T RXRa-UAS-bla, beta-lactamase reporter, 18 h; 530 nm emission
[7] = target: Retinoic acid receptor RXR-alpha (Homo sapiens) (UniProt P19793); assay: as above
[8] = target: Thyroid hormone receptor beta (Homo sapiens) (UniProt P10828); assay: qHTS assay for small molecule agonists of thyroid hormone receptor beta signaling (AID 588545)
Summary of the method: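 Compounds were tested as agonists in TR-UAS-bla-GripTite HEK 293 cells. After 18 hrs at 37 C, CCF4 substrate was added and fluorescence read after 2 hrs at room temperature.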

[9] = qHTS assay for small molecule antagonists of retinoid X receptor alpha signaling (AID 588546; active = well fitted inhibition curve with a large enough effect in the signal ratio, with a control signal flat, not every such curve was filed as active; the % refers to the signal ratio;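 note: cells stimulated with 9-cis-retinoic acid as agonist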); conditions: HEK293T RXRa-UAS-bla, beta-lactamase ratio, antagonist mode; measured here: W530 green channel, cytotoxicity proxy
Summary of the method: (§1)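 Beta-lactamase reporter inhibition, read as CCF4 fluorescence ratio (ex 405, em 460/530 nm) after 2 h at RT. HEK293T UAS-bla cells, 2500/well, were stimulated with 9-cis-RA at 500 or 100 nM final alongside test compound for 18 h at 37 C.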

[10] = target: Retinoic acid receptor RXR-alpha (Homo sapiens) (UniProt P19793); assay: as above; conditions: HEK293T RXRa-UAS-bla, beta-lactamase ratio, antagonist mode
Summary of the method: as §1

[11] = target: Thyroid hormone receptor beta (Homo sapiens) (UniProt P10828); assay: qHTS assay for small molecule antagonists of thyroid hormone receptor beta signaling (AID 588547; active = well fitted inhibition curve with a large enough effect in the signal ratio, with a control signal flat, not every such curve was filed as active; the % refers to the signal ratio;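 note: cells stimulated with 0.4 nM T3 agonist during compound exposure; series mostly up to about 77 µM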); conditions: TR-UAS-bla HEK293, beta-lactamase ratio, antagonist mode, 18 h
Summary of the method: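 TR-UAS-bla GripTite HEK293 cells in 2% charcoal/dextran FBS medium were preincubated 4 h at 37 C, given compound (0.59 nM to 92 uM) plus 0.4 nM T3 (final) for 18 h, then CCF4 for 2 h at RT; Hill fit gave IC50.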

[12] = target: Voltage-gated inwardly rectifying potassium channel KCNH2 (Homo sapiens) (UniProt Q12809); assay: qHTS Assay for Small Molecule Inhibitors of the Human hERG Channel Activity (AID 588834; active = well fitted inhibition curve with a large enough effect;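 note: top concentration of the series differs between compounds; lower thallium flux fluorescence means stronger hERG block; nearly all actives have a fitted effect of over 50% in size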)
Summary of the method: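 U2OS cells BacMam-transduced with hERG, 2000 cells/well, compound ~10 min at 37 °C before stimulation buffer. FluxOR thallium flux fluorescence read kinetically on FDSS; decrease indicates block; AC50 from Hill fits.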

[13] = qHTS assay for small molecule agonists of the antioxidant response element (ARE) signaling pathway (AID 651741; active = well fitted activation curve with a large enough effect in the signal ratio; the % refers to the signal ratio; note: potency is the fitted concentration of half-maximal effect)
Summary of the method: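 ARE-bla HepG2 cells (beta-lactamase reporter under ARE control) were plated at 2,000 cells/well, preincubated 5 h at 37 C/5% CO2, then treated with DMSO-dissolved compounds for 16 h at 37 C; LiveBLAzer B/G FRET substrate added, fluorescence read after 2 h at room temperature.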

[14] = qHTS assay for small molecule activators of the p53 signaling pathway (AID 651743; active = well fitted activation curve with a large enough effect in the signal ratio, not every such curve was filed as active; the % refers to the signal ratio; note: series mostly up to about 92 µM); conditions: HCT-116 p53RE-bla, beta-lactamase FRET ratio, 16 h; stronger effect = higher value
Summary of the method: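 p53RE-bla HCT-116 cells with a stably integrated beta-lactamase reporter under p53 response elements were plated, rested 5 hours at 37 C/5% CO2, then exposed to compounds in DMSO for 16 hours at 37 C. LiveBLAzer B/G FRET substrate was read after 2 hours at room temperature.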

[15] = qHTS assay for small molecule antagonists of peroxisome proliferator-activated receptor delta signaling (AID 588535; active = well fitted inhibition curve with a large enough effect in the signal ratio, with a control signal flat, not every such curve was filed as active; the % refers to the signal ratio;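 for max response: cells co-treated with a PPAR-delta agonist as stimulator during compound exposure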); conditions: HEK293T PPARd-UAS-bla, beta-lactamase FRET ratio, 18 h; 460 nm channel
Summary of the method: (§2)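 GeneBLAzer PPAR-delta-UAS-bla HEK293T cells in medium with 2% charcoal/dextran FBS were preincubated 5 hrs at 37 C, then given compounds, incubated 18 hrs at 37 C, and read by CCF4 beta-lactamase fluorescence; IC50 from Hill fits.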

[16] = target: Peroxisome proliferator-activated receptor delta (Homo sapiens) (UniProt Q03181); assay: as above
Summary of the method: as §2

[17] = qHTS assay for small molecule activators of the nuclear factor-kappa B (NF-kB) signaling pathway (AID 651749; active = well fitted activation curve with a large enough effect in the signal ratio; the % refers to the signal ratio; note: series mostly up to about 77 µM); conditions: NF-kB-bla ME-180 cells, beta-lactamase FRET ratio, 16 h; stronger effect = higher value
Summary of the method: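 ME-180 cells stably carrying a beta-lactamase reporter under an NF-kB response element were exposed to compound or DMSO vehicle for 16 hr at 37C, 5% CO2. Pathway activation was read by FRET, since reporter expression disrupts FRET.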

[18] = target: Glucocorticoid receptor (Homo sapiens) (UniProt P04150); assay: qHTS assay for small molecule agonists of glucocorticoid receptor signaling (AID 588532; active = well fitted curve in the direction sought with a large enough effect in the signal ratio, with a control signal flat; the % refers to the signal ratio); conditions: HeLa MMTV-bla, beta-lactamase ratio, agonist, 18 h; stronger effect = higher value; percent of dexamethasone control, DMSO zero
Summary of the method: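 Stimulation of a glucocorticoid response element-driven beta-lactamase gene was measured in HeLa cells. Responses were scaled between DMSO basal and 0.1 uM dexamethasone, then fitted for half-maximal stimulation.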

[19] = target: Glucocorticoid receptor (Homo sapiens) (UniProt P04150); assay: qHTS assay for small molecule antagonists of glucocorticoid receptor signaling (AID 588533; active = well fitted inhibition curve with a large enough effect in the signal ratio, with a control signal flat, not every such curve was filed as active; the % refers to the signal ratio;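 note: cells stimulated with 2 nM dexamethasone as agonist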)
Summary of the method: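 Antagonist-mode qHTS: compound titrations added to GRE-bla HeLa cells, then dexamethasone 2 nM final; 18 h, 37 C. CCF4 FRET fluorescence normalized to dexamethasone and DMSO; IC50 from Hill fit.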

Chain of Vitamin D3 receptor (Homo sapiens) (P11473 whole entry, looked up): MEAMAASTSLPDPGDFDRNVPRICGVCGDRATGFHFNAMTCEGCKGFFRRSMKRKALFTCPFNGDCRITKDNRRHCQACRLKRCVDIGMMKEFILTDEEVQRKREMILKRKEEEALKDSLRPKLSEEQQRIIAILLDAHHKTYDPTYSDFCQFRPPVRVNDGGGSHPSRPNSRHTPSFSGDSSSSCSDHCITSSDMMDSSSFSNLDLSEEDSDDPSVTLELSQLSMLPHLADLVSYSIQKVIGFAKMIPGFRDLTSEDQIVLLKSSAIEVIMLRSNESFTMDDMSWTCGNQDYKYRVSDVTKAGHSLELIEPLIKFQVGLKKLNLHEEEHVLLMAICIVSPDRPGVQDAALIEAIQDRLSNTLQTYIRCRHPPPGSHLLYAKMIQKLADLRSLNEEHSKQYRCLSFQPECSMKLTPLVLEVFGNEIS
Chain of Thyroid hormone receptor beta (Homo sapiens) (P10828 whole entry, looked up): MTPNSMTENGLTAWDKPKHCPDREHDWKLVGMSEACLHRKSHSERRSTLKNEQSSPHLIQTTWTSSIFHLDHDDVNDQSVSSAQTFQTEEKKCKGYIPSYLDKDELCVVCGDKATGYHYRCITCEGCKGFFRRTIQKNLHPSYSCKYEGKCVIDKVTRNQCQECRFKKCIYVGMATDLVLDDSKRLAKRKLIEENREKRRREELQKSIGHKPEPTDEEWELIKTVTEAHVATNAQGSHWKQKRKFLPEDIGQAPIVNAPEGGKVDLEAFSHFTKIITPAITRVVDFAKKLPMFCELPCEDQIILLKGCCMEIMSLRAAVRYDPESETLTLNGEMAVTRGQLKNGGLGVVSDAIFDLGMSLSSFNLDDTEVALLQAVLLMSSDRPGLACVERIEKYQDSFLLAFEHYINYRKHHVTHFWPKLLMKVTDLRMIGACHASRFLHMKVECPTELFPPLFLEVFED
Chain of Peroxisome proliferator-activated receptor gamma (Homo sapiens) (P37231 whole entry, looked up): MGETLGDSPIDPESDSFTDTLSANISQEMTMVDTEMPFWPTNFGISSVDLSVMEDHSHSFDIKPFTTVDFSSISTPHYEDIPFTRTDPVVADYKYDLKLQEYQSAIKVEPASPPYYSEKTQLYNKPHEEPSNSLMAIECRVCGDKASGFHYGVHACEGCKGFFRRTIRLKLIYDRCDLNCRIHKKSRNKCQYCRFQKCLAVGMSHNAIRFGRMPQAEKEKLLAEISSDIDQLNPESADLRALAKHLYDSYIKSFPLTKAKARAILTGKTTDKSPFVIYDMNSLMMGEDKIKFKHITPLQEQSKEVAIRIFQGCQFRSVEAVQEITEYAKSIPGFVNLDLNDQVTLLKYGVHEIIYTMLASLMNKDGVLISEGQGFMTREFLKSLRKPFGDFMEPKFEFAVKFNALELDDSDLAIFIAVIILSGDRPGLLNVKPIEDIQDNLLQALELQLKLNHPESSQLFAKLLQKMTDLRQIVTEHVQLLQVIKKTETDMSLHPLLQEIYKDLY
Chain of Glucocorticoid receptor (Homo sapiens) (P04150 whole entry, looked up): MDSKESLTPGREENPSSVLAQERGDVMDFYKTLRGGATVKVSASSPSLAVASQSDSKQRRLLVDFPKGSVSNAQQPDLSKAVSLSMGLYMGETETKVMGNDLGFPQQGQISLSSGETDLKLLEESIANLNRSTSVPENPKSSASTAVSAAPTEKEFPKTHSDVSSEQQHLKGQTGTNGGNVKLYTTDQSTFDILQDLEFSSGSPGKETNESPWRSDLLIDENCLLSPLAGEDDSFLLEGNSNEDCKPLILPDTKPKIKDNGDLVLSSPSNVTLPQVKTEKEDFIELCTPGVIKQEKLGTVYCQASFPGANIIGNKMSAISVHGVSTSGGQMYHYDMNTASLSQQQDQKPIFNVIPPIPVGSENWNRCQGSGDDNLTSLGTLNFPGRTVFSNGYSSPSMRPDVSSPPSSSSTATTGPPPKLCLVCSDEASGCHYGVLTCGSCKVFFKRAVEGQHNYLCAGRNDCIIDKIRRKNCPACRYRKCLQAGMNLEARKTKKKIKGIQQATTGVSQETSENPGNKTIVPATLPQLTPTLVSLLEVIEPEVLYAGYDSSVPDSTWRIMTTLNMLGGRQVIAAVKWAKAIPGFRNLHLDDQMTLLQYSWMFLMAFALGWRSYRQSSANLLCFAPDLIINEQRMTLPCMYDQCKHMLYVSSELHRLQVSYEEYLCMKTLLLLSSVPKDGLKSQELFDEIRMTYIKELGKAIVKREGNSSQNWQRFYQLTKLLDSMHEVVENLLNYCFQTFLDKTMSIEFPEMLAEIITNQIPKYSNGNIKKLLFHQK
Chain of Voltage-gated inwardly rectifying potassium channel KCNH2 (Homo sapiens) (Q12809 whole entry, looked up): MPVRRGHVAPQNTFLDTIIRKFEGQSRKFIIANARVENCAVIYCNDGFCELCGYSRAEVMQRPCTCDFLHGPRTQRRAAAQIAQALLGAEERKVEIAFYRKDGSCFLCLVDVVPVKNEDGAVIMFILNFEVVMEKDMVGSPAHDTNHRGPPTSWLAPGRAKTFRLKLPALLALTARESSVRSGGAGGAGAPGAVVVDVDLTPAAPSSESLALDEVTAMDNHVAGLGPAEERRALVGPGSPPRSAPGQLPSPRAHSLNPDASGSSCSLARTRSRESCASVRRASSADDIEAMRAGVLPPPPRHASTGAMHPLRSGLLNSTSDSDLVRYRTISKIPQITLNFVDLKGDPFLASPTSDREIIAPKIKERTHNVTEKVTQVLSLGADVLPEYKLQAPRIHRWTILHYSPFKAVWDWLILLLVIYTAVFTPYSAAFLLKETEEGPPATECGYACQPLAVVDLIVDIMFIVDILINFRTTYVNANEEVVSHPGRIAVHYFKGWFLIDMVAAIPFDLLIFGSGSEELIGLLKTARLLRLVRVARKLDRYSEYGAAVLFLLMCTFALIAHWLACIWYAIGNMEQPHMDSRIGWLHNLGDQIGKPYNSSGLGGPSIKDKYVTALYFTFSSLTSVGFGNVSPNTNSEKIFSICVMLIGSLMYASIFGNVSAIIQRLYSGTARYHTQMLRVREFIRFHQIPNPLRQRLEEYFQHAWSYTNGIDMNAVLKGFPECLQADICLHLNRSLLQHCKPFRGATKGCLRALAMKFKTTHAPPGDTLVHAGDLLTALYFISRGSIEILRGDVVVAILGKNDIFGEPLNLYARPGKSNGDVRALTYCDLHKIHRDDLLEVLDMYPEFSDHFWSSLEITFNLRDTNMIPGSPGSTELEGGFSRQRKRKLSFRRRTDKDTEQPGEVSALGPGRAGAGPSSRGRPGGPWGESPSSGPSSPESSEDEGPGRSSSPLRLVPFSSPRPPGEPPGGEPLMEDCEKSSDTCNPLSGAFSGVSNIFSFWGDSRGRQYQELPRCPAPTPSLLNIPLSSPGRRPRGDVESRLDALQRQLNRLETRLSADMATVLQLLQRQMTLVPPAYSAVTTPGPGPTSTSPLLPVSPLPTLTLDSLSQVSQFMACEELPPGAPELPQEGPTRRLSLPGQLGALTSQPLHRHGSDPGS
Chain of Bile acid receptor (Homo sapiens) (Q96RI1 whole entry, looked up): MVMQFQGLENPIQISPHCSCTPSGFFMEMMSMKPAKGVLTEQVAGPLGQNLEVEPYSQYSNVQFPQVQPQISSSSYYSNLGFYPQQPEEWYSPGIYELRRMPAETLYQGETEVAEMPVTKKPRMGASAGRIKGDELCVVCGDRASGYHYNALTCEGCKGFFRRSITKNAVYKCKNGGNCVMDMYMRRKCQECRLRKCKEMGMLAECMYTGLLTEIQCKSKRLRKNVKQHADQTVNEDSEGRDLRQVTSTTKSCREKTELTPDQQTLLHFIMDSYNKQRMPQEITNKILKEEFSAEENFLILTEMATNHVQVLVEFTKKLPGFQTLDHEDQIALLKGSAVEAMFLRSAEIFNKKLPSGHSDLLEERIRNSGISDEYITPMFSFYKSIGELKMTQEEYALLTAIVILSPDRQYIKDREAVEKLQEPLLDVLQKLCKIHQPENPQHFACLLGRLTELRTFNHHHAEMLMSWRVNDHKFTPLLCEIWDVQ
Chain of Retinoic acid receptor RXR-alpha (Homo sapiens) (P19793 whole entry, looked up): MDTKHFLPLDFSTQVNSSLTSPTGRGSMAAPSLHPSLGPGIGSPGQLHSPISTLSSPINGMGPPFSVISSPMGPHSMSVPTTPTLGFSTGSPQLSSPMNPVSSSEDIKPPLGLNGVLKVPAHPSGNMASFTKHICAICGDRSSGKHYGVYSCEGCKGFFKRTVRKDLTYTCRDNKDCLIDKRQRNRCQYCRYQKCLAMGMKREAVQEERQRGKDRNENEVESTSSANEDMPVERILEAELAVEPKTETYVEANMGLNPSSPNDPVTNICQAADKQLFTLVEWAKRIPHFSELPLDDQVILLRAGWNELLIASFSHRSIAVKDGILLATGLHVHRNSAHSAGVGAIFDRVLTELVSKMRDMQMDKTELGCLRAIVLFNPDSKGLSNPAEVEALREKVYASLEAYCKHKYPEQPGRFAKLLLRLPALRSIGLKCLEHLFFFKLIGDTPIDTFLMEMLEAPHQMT
Chain of Peroxisome proliferator-activated receptor delta (Homo sapiens) (Q03181 whole entry, looked up): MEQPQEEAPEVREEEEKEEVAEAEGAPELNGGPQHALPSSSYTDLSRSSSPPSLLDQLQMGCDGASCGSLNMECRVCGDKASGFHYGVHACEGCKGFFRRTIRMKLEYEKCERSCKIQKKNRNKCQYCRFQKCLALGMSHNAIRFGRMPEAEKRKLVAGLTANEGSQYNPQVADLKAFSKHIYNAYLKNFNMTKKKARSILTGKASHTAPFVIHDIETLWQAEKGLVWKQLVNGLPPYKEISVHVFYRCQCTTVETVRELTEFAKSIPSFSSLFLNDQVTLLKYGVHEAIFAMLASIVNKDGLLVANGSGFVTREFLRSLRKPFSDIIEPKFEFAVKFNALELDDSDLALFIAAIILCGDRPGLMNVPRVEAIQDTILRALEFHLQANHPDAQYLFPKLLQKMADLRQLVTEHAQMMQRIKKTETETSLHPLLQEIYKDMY

Row | Compound | outcome [1] | outcome [2] | outcome [3] | outcome [4] | outcome [5] | max response [6] | outcome [7] | outcome [8] | max response [9] | max response [10] | activity change % (negative = inhibition) [11] | Potency [12] | Potency [13] | activation [14] | max response [15] | Potency [16] | activation [17] | activation [18] | outcome [19]
1 | O=P(O)(OCc1ccccc1)OCc1ccccc1 | inactive | inactive | inactive | inactive | inactive | 6.08% | inactive | inactive | -0.49% | -5.97% (inactive) | 0.248% (inactive) | inactive | inactive | -2.58% (inactive) |  |  |  |  | 
2 | CC(=O)c1ccccn1 | inactive | inactive |  | inactive | inactive | -4.17% | inactive | inactive | -3.87% | -5.68% (inactive) | -7.89% (inactive) | inactive | inactive | -1.74% (inactive) | -20.6% | inactive | -1.25% (inactive) |  | 
3 | Nc1cccc(N)c1 | inactive | inactive | inactive | inactive |  | 0.0667% | inactive | inactive | 1.75% | -3.92% (inactive) | -1.36% (inactive) | inactive |  | -1.04% (inactive) |  |  | -0.628% (inactive) |  | 
4 | O=[N+]([O-])c1c(Cl)cc(Cl)cc1Cl |  | inactive | inactive | inactive | inactive | -6.72% | inactive | inactive | -2.99% | 8.69% (inactive) | 3.07% (inactive) | inactive |  | 1.35% (inactive) | 0.0891% | inactive | -0.147% (inactive) | 0.964% (inactive) | inactive
5 | O=c1[nH][nH]c(=O)c2cc([N+](=O)[O-])ccc12 |  | inactive | inactive | inactive | inactive | -1.84% | inactive | inactive | -8.03% | 10.6% (inactive) | 15.8% (inactive) | inactive | inactive | -3.95% (inactive) | 10.6% | inactive | 0.392% (inactive) | 0.885% (inactive) | inactive
6 | CCOCC(=O)O |  | inactive | inactive | inactive | inactive | -7.45% | inactive | inactive | 2.97% | 4.52% (inactive) | 4.7% (inactive) | inactive | inactive | -3.4% (inactive) | -19% | inactive | 0.266% (inactive) | 2.71% (inactive) | inactive
7 | OCCO | inactive | inactive |  | inactive | inactive | 7.28% | inactive | inactive | 0.506% | 11.2% (inactive) | 21% (inactive) | inactive | inactive | -3.22% (inactive) |  |  | -0.33% (inactive) |  | 
8 | O=Cc1ccc(CO)o1 | inactive | inactive |  | inactive | inactive | -13.3% | inactive | inactive | 0.176% | 8.3% (inactive) | 7.62% (inactive) | inactive |  | -2.06% (inactive) |  |  |  |  | 
9 | Cc1ccccc1Br | inactive | inactive |  | inactive |  | -14.2% | inactive |  | 1.58% | 1.27% (inactive) |  | inactive | inactive |  |  |  | -0.604% (inactive) |  | 
10 | O=C(O)c1ccc(Cl)c(Cl)c1 | inactive | inactive |  | inactive |  | 12.9% | inactive | inactive | 11.8% | 14.6% (inactive) | 2.03% (inactive) | inactive | inactive | 3.05% (inactive) | 20.7% | inactive | 0.147% (inactive) |  | 
11 | O=C1OC(=O)c2c(Cl)c(Cl)c(Cl)c(Cl)c21 | inactive | inactive |  |  |  | -5.89% and -6.44% | inactive | inactive | -4.9% and 1.94% | 0.977% (inactive) and -5.45% (inactive) | -1.32% (inactive) and -1.29% (inactive) | inactive | inactive | -2.26% (inactive) and 13.1% (inactive) | -11.3% | inactive |  |  | 
12 | O=C(O)c1ccc(C(=O)O)cc1 |  | inactive | inactive | inactive | inactive | -16.5% and -21.7% | inactive | inactive | -3.66% and -13.6% | 1.97% (inactive) and -1.47% (inactive) | -2.68% (inactive) and 4.87% (inactive) | inactive | inactive | -0.449% (inactive) and 6.06% (inactive) | 14.5% and 21.9% | inactive | 0.423% (inactive) and -1.36% (inactive) | 6.51% (inactive) and -2.73% (inactive) | inactive
13 | CCNc1cc(O)ccc1C | inactive |  |  | inactive | inactive | -5.56% | inactive | inactive | -2.01% | 1.41% (inactive) | 14.6% (inactive) | inactive | 59.6 µM (active) | -1.04% (inactive) |  |  |  |  | 
14 | COc1ccc(N)c(C)c1 | inactive |  |  | inactive | inactive | -12.9% | inactive | inactive | -2.69% | 8.01% (inactive) | -12.3% (inactive) | inactive | inactive |  | -12.2% |  | -0.857% (inactive) |  | 
15 | NC=O | inactive | inactive |  | inactive |  | 4.7% | inactive | inactive | -9.34% | -7.48% (inactive) | 21.1% (inactive) |  | inactive |  |  |  | -0.435% (inactive) |  | 
16 | COc1ccccc1[N+](=O)[O-] | inactive |  |  | inactive | inactive |  |  | inactive | -6.53% and 1.73% | 20.4% (inactive) and 0.175% (inactive) | -3.34% (inactive) and -9.45% (inactive) | inactive | inactive | -2.31% (inactive) and 1.29% (inactive) |  |  |  |  | 
